In the library only some 5.2% were active in any assay of this set; here they are far more common.
NadD block = blocks S. aureus nicotinate mononucleotide adenylyltransferase. purified NadD enzyme, colorimetric absorbance read-out. 0.78% of 360,000 active. inhibition, % at 20 µM; in the data active = inhibition above about 26%
GRIN3A LBD mod = modulates the human NR3A ligand-binding domain. NR3A LBD differential scanning fluorimetry, Tm shift; 0% = protein alone, 100% = glycine-bound protein. Tm shift relative to glycine control, % at 25 µM. 2.5% of 340,000 active;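 active = melting temperature shift of at least 10% of the positive control shift, at one fixed dose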
SMARCA2 act = activators of SMARCA2 function | MG213 cells, MMTV-luciferase reporter, dexamethasone, overnight | 1% of 370,000 active | activation, % at 9.1 µM; in the data active = activation above about 7.8%;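 also: 0% = vehicle wells and 100% = reference activator wells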
SKN-1 block = C. elegans SKN-1 inhibition. C. elegans VP596 Pgst-4::GFP/RFP ratio, acrylamide-induced, 24 h. inhibition, % at 21.8 µM. 0.49% of 360,000 active. AID 624304;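 active = interference check ratio from 0.5 to 1.5 plus GFP to RFP signal ratio inhibition reaching or exceeding a fixed threshold, cut at about 30% in these data, passing the limit was not always enough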
esBAF inh = SWI/SNF esBAF complex inhibition. reporter increase, % at 12.5 µM. mouse ES cells, Bmi1-luciferase knock-in reporter, 24 h; 100% = twice the neutral-well signal. 2% of 350,000 active; in the data active = activation above about 40%; inconclusive = no clear call, values can overlap the other calls;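 also: 0% = median of the plate's neutral control wells and 100% = double that signal; a rise in the Bmi1 reporter signal indicates esBAF inhibition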
Vif imaging = blocks HIV Vif function. HEK293T cells, Vif self-association by quenched fluorescence, imaging, 24 h. inhibition, % at 7.49 µM. 0.35% of 340,000 active. AID 602346; in the data active = inhibition above about 50%, passing the limit was not always enough; inconclusive = no clear call, values can overlap the other calls; inactive = below about 31%
SMARCA2 act conf = SMARCA2 activation, confirmation screen; shares compounds with SMARCA2 act; 30% of 3,500 active; AID 652260; activation, % at 9.1 µM; MG213 cells, MMTV-luciferase with dexamethasone, luminescence, overnight; MG213 cells expressing E1A, Rb sequestered; DMSO wells 0%, reference activator 100%;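 active = activation above its plate's cutoff, the mean activation of tested wells plus 3 SD, cut at about 7.9% in these data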
VP16 Luc act = counter-screen for SMARCA2 activators: GAL4-VP16 luciferase reporter activation; AID 686939; HEK293 GAL4-VP16 pG5luc reporter, luciferase luminescence; scaled: DMSO wells 0%, SAHA wells 100%; 41% of 3,500 active; activation, % at 9.1 µM; shares compounds with SMARCA2 act;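 active = activation above the solvent-only control well mean plus 3 SD, averaged across control plates, cut at about 5.2% in these data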
An asterisk follows results filed as active; ? = inconclusive; / = not tested or not shown.

SMILES	NadD block	GRIN3A LBD mod	SMARCA2 act	SKN-1 block	esBAF inh	Vif imaging	SMARCA2 act conf	VP16 Luc act
CCCCCOC(=O)NCC(O)c1ccccc1 (centres undefined)	-6.2	-2.0	12.9*	-2.4	-5.8	-1.3	7.8	11.3*
Cc1cc2[nH]c3c(c[n+](C)c4ccccc34)c2cc1C	13.3	-0.8	112.2*	30.4	/	-33.1	-15.7	-0.7
COc1ccc(C(=O)NC(=S)NCC2CCCO2)cc1 (centres undefined)	3.7	-7.7	10.7*	9.6	/	-2.5	2.3	4.2
CCC(=O)Nc1ccc2c(c1)C(=O)N(C)C[C@@H](OC)[C@H](C)CN(Cc1ccncc1)[C@@H](C)CO2	/	/	/	/	-2.6	/	/	/
Cc1cc(C)c2c(N)c3cccc(C)c3nc2n1	4.5	-0.7	27.7*	13.7	/	/	347.4*	6.1*
C[C@@H]1CN([C@H](C)CO)S(=O)(=O)c2ccc(-c3ccccc3F)cc2O[C@H]1CN(C)C	/	/	/	/	-0.2	/	/	/
Cc1occc1C(=O)Nc1ccc(Br)cc1F	4.4	2.1	10.4*	-8.6	45.8*	-5.1	16.1*	10.0*
Cc1ccc(NC2=C/C(=N/S(=O)(=O)c3cccs3)c3ccccc3C2=O)cc1C	0.4	-3.0	3.8	-13.5	/	-1.8	/	/
COc1ccc2c(c1)c1nc3n(c(=O)c1n2CC(=O)Nc1ccccc1)CCCS3	7.6	0.9	10.8*	-11.9	3.2	21.2	0.6	0.1
Cc1nc(N(C)C)c2sc(=S)n(Cc3ccccc3)c2n1	-5.1	-19.2	8.8*	-3.5	/	0.6	3.5	0.4
COc1cc(Cl)ccc1OCc1cc(C(=O)N2CCN(C)CC2)no1	-2.7	-1.5	-2.7	18.6	-3.0	2.6	/	/
CCCCN(C)CCCNC(=O)c1cc(=O)[nH]c2ccc(S(=O)(=O)N3CCCCC3C)cc12 (centres undefined)	-9.4	-3.5	8.2*	3.8	/	1.1	0.0	0.6
c1ccc(CNn2nnc3ccccc32)cc1	1.1	/	11.7*	11.0	/	5.4	10.0*	11.4*
COc1ccc(-n2cnc(=S)[nH]c2=S)cc1	4.5	17.7*	13.6*	-3.6	7.2	-1.3	21.3*	2.0
Cc1nnc(SCC(=O)NC(=O)Nc2ccc3c(c2)OCCO3)s1	1.3	-3.1	11.0*	-7.7	/	9.1	3.1	-0.4
Cc1cc(O)c(NC(=O)c2ccco2)cc1C	-3.1	2.1	8.9*	-0.9	46.7*	/	0.1	5.0
C[C@H]1CN([C@@H](C)CO)C(=O)c2cc(NC(=O)Nc3ccc(C(F)(F)F)cc3)ccc2O[C@H]1CN(C)Cc1ccc(Cl)c(Cl)c1	/	/	/	/	1.3	/	/	/
Cc1ccc(-c2cc(-c3ccc(F)cc3)nc(N)c2C#N)o1	12.9	-0.1	1.7	10.3	-5.2	0.1	/	/
CC(=O)c1c(C)[nH]c2ccccc2c1=O	-0.5	-0.3	6.7	9.7	-7.2	3.6	/	/
CO[C@H]1CN(C)C(=O)c2ccc(NC(=O)NC(C)C)cc2OC[C@H](C)N(CC2CC2)C[C@H]1C	/	/	/	/	1.5	/	/	/
COc1ccc(C(C(=O)Nc2ccc(F)cc2)N2CCN(c3ccncc3)CC2)cc1 (centres undefined)	/	/	-1.1	-11.6	/	/	/	/
CCOC(=O)c1cccc(NC(=S)NCc2ccc(C)cc2)c1	0.0	-2.4	8.0*	10.5	2.5	-0.1	2.2	0.8
CNc1ccccc(-c2ccc3ccccc3n2)c1=O	4.5	-5.8	14.6*	17.3	9.8	-6.7	6.1	5.2*
CCNC(=O)C[C@@H]1CC[C@H](NC(=O)C2CCOCC2)[C@H](CO)O1	/	/	/	/	-1.9	/	/	/
CN1Cc2nnn(CC3CCCCC3)c2-c2ccccc2S1(=O)=O	/	/	8.2*	/	/	/	1.9	0.1
SMILES	NadD block	GRIN3A LBD mod	SMARCA2 act	SKN-1 block	esBAF inh	Vif imaging	SMARCA2 act conf	VP16 Luc act
CCC(=O)N1CC[C@@H]2[C@@H](CO)Nc3ccc(C#Cc4cccnc4)cc3[C@@H]21	/	/	/	/	-8.0	/	/	/
Cc1nc(-c2ccccc2)sc1-c1ccn[nH]1	-2.7	-0.4	11.8*	20.8	15.7	-0.2	14.1*	12.7*
CC(C)(C)N1NC(=O)Nc2ccccc2C1=O	0.0	4.2	9.6*	14.1	-8.6	4.6	-2.9	0.3
COc1ccc(NC(=O)N(C)C[C@@H]2OCCCC[C@H](C)Oc3ccc(NC(=O)Nc4c(C)noc4C)cc3C(=O)N([C@@H](C)CO)C[C@@H]2C)cc1	/	/	/	/	-1.5	/	/	/
C/C(=N\N=c1/sc2ccccc2n1C)c1ccccn1	-6.1	0.7	8.1*	36.4*	?	-5.1	4.3	7.5*
CCc1ccc(C(=O)Nc2cccc(-c3nn[nH]n3)c2)s1	-2.8	-0.5	9.2*	9.5	-3.2	0.4	-1.3	1.6
COc1ccccc1N1CCN(C2=Nc3cccc4cccc2c34)CC1	-2.7	0.6	9.2*	-2.6	37.7	-19.2	21.8*	6.5*
CC(C)COC(=O)NCCOC(=O)Nc1cccc(Cl)c1	-8.6	-1.5	-3.4	-4.6	-13.1	/	/	/
COc1ccc(-c2ccc(SCC(=O)NC3CCCCC3)nn2)cc1OC	-1.6	-0.4	8.5*	0.7	?	-9.4	10.9*	4.8
COc1ccc(C)c2sc(N(CCN(C)C)C(=O)c3ccc4ccccc4c3)nc12	8.1	-1.4	-1.2	15.1	-2.1	-1.1	/	/
O=C(N/N=C/c1ccc(Br)s1)c1ccccn1	-1.9	-25.8	10.6*	27.3	/	-2.9	14.2*	9.0*
CCc1nnc(NC(=O)c2ccc(S(=O)(=O)N3CCc4ccccc4C3)cc2)s1	-4.7	-1.3	-2.5	10.3	/	-2.3	/	/
CN1CCN(C(=O)C[C@@H]2CC[C@H]3[C@@H](COC[C@@H](O)CN3S(=O)(=O)c3cccc(Cl)c3)O2)CC1	/	/	/	/	-5.7	/	/	/
C[C@@H]1CN([C@@H](C)CO)C(=O)c2cc(NC(=O)C3CC3)ccc2O[C@@H]1CN(C)Cc1ccncc1	/	/	/	/	1.5	/	/	/
Cc1noc(C)c1NC(=O)Nc1ccc2c(c1)CC(=O)N([C@@H](C)CO)C[C@@H](C)[C@H](CN(C)Cc1ccc(Cl)c(Cl)c1)O2	/	/	/	/	-1.5	/	/	/
O=C(COC(=O)c1ccccc1-n1cnnn1)c1ccccc1	-2.2	-0.6	3.1	-5.9	11.2	-4.6	/	/
N#Cc1c(Nc2ccccc2Cl)s[nH]c1=O	3.8	-2.5	8.8*	13.7	/	7.8	6.7	0.1
